For 77 molecules, inhibition results are on record in PubChem BioAssay AID434989 (The Scripps Research Institute Molecular Screening Center, 2010).

The structures appear in SMILES notation. Screen size: about 330,000 compounds; about 1,400 (0.42%) were called active. What follows is part of a selection rich in actives, with near analogues and random picks from the rest. Values without a mark were called inactive.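 Rule for the calls: active = inhibition above its plate's threshold, mean inhibition of all tested compounds on the plate plus 3 SD (cut at about 37% in these data); inactive = the rest.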

Chain of Orexin/Hypocretin receptor type 1 (Homo sapiens) (O43613 whole entry, looked up): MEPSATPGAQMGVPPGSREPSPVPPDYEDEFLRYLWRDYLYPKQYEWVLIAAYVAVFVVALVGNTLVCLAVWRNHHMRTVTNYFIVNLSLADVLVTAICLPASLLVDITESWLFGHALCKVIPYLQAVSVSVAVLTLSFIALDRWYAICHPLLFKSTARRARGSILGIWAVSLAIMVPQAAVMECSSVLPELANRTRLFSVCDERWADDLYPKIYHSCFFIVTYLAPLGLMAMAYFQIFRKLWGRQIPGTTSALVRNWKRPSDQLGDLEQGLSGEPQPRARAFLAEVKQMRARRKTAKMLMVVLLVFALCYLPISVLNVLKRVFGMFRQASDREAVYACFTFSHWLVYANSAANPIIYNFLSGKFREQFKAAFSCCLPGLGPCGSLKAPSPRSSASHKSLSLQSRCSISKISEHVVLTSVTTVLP

The test has as its target Orexin/Hypocretin receptor type 1 (Homo sapiens) (UniProt O43613). As to the kind of experiment: OX1R (HCRTR1) antagonists, primary screen, fluorescence, CHO/OX1R cells, Fluo-8 calcium, orexin A (AID 434989).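 Note: 0% = orexin A challenge wells and 100% = SB-334867-A antagonist wells.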 The following applies: Fluo-8 calcium fluorescence, at 5 µM, hits give high values.
As to `CCN(CC)S(=O)(=O)c1ccc(N2CCCC2)c(NC(=O)c2ccc([N+](=O)[O-])o2)c1`, the inhibition (usually the relative decrease from the control value, in per cent) was 25.1%.

Take `CC(C)(C)OC(=O)C[C@@H]1C/C=C\C[C@@H](CC(=O)N(CCO)Cc2ccccc2)C(=O)N[C@H](Cc2ccccc2)COC1=O`: the inhibition was -33.6%.

For the molecule `COc1ccc(CNc2nc(NCc3ccc(OC)cc3)c3ncn(C4CCCC4)c3n2)cc1`, the inhibition was -5.92%.

Take `C=CCC1(CC=C)CCCN1C(=O)c1cc(COc2ccc(-n3cncn3)cc2)on1`: the inhibition is 34.5% (active).

With `Cc1ccc(-n2[nH]c(C)c(/C=N/N3C(=O)c4cccc5cccc(c45)C3=O)c2=O)cc1`, the inhibition is -11.8%.

As for `Cc1cc(C)nc(NC(=O)Nc2ccccc2C(F)(F)F)n1`, the inhibition was -30.4%.

In the case of `CCNC(=O)CSc1nc(-c2ccccc2)cs1`, the inhibition was 4.28%.

As to `O=C(CC(O)(C(F)(F)F)C(F)(F)F)Nc1ccc(Cl)c(Cl)c1`, the inhibition is 62.6% (active).

`CCC(=O)c1ccc(OCC(=O)Nc2ccc3nc(C)sc3c2)cc1`: the inhibition was -9.93%.

`O=C(Nc1ccc(C(=O)N2CCCCC2)cc1)c1cccc([N+](=O)[O-])c1`: the inhibition is 1.86%.

Take `O=C(CN1C(=O)NC2(CCCCCC2)C1=O)NCc1ccc(F)cc1`: the inhibition is -10.3%.

Consider `CN(C)C(=O)CCc1ccc2c3c([nH]c2c1)[C@]1(CCc2ccccc2)[C@@H](C(=O)N2CCCCC2)C[C@H](CC(=O)NCCC2=CCCCC2)C(=O)N1CC3`, for which the inhibition was -7.84%.

On to `O=C(N[C@H]1C/C=C\C(c2cccc(F)c2)N(Cc2ccccc2)C(=O)C1)OCC1c2ccccc2-c2ccccc21` (some centres not stated), for which the inhibition was 4.42%.

Take `Cn1c(N)c(C(=O)COC(=O)c2ccc3ccccc3c2)c(=O)n(C)c1=O`: the inhibition was 51.1% (active).

For `O=C(/C=C/c1ccc2c(c1)OCCO2)c1ccc(O)cc1`, the inhibition was -5.09%.

Regarding `Cc1noc(C)c1NC(=O)Nc1cccc2c1O[C@H](CN(C)C(=O)Nc1ccccc1)[C@@H](C)CN([C@H](C)CO)C2=O`, the inhibition is 1.33%.

On to `Cc1cc(-c2ccc(C)c(S(=O)(=O)NCCCN(Cc3ccccc3)C(C)C)c2)on1`, for which the inhibition was -45.5%.

Consider `O=[N+]([O-])/C=C/c1ccc2c(ccn2Cc2ccccc2)c1`, for which the inhibition is 53.8% (active).

For `COc1ccc2sc(-c3ccc(N(C)C)cc3)c(C#CCO)c2c1`, the inhibition was 61% (active).

On to `COC(=O)c1ccc(C)c(NC(=O)Cn2c(C)csc2=O)c1`, for which the inhibition was -20%.

Regarding `CCOC(=O)N1CCN(C(=O)CSc2nc(=O)n3cccc(C)c3n2)CC1`, the inhibition was -4.53%.

For `COc1cc(SC#N)ccc1N=Cc1c(C)[nH]n(-c2ccc(C)cc2)c1=O`, the inhibition is 67.5% (active).

Consider `Cc1cccc(NS(=O)(=O)c2ccc(C)c(C(=O)NCc3cccnc3)c2)c1`, for which the inhibition is -9.11%.

Regarding `CN(C)CCNC(=O)c1[nH]nc2c1CCc1ccccc1-2`, the inhibition is -12%.

On to `CC(C)N(C(=O)[C@H]1C[C@H](CC(=O)NC(C)(C)C)C(=O)N2CCc3c([nH]c4ccc(Cl)cc34)[C@]12C)C(C)C`, for which the inhibition is -33.8%.

For `C=CC[C@H](CC(=O)NCCO)C(=O)N[C@@H](COC(=O)[C@@H](CC=C)Cc1ccc(F)cc1)Cc1c[nH]c2ccccc12`, the inhibition was -17.6%.

Consider `Cn1c2ccccc2c(=O)c2c(=O)n(Cc3ccco3)c(COc3ccccc3)nc21`, for which the inhibition was -11.8%.

Turning to `Cc1ccc(S(=O)(=O)NCC(=O)NNC(=O)c2ccc(Br)cc2)cc1C`, the inhibition was -11.2%.

On to `O=C(CCC(=O)OCc1ccc(Cl)cc1)Nc1ccccc1`, for which the inhibition is -9.06%.

Regarding `CC[C@@H](C)[C@@H]1CN([C@@H](C)CN2CCC[C@H]2CN2C(N)=NC[C@H]2C(C)C)C(=N)N1CCc1ccc(Cl)c(Cl)c1`, the inhibition was -14.1%.

With `OC(CNCCc1ccc(Cl)cc1Cl)COc1ccccc1` (configuration not stated), the inhibition is -12.8%.

Consider `Cc1cccc(NC(=O)NC(=S)NC(=O)c2ccccc2)c1`, for which the inhibition is -26.4%.

Take `Cc1noc(C)c1S(=O)(=O)N(C)C[C@H]1Oc2ccc(NC(=O)C3CCCCC3)cc2C(=O)N([C@H](C)CO)C[C@@H]1C`: the inhibition was -7.01%.

For the molecule `CCN(CC)S(=O)(=O)c1ccc(N(C)CCc2ccc(OC)c(OC)c2)nc1`, the inhibition was -17%.

As to `CCN1C[C@@H]2[C@@H]3C(=O)N(Cc4ccccc4)C(=O)[C@@H]3[C@](Cc3ccccc3)(C(=O)OC)N2C1=NC1CCCCC1`, the inhibition is -11.5%.

As for `Cc1ccc(S(=O)(=O)N2CCN(c3ncnc4ccccc34)CC2)cc1`, the inhibition was 38.9%.

`COc1cccc(/C=N/Nc2cc(C)nc(-c3ccccc3O)n2)c1O`: the inhibition was 93.8% (active).

For the molecule `O=C(CN1C(=O)NC2(CCCC2)C1=O)Nc1cc(C(F)(F)F)ccc1N1CCOCC1`, the inhibition is -28.3%.

For `CSc1ccc(NC(=O)/C=C/C(=O)O)cc1`, the inhibition is -13%.

For the molecule `COc1ccc(NS(=O)(=O)c2ccc(C(=O)Nc3c(C)n(C)n(-c4ccccc4)c3=O)cc2)cc1`, the inhibition was 1.25%.

For the molecule `COC(=O)Cn1cc(/C=C/[N+](=O)[O-])c2ccccc21`, the inhibition is -4.68%.

As to `Cc1cc(-c2ccc(C)c(S(=O)(=O)NC(C)Cc3ccco3)c2)on1` (configuration not stated), the inhibition was 59.1% (active).

As for `COc1ccc(NC(=O)CNc2cc(S(=O)(=O)N3CCOCC3)ccc2N2CCOCC2)c(OC)c1`, the inhibition was -10.3%.

As for `COC(=O)c1ccc(/C=C/c2c(-c3ccc(OC)cc3)sc3ccccc23)cc1`, the inhibition is -6.38%.

On to `Cn1nnnc1SCC(=O)Nc1nc2ccccc2s1`, for which the inhibition was -5.36%.

Regarding `CCCCNc1c(-c2ccc(OC)c(Sc3ccc(OC)cc3)c2)nc2ccc(Cl)cn12`, the inhibition is -30.4%.

Regarding `COc1ccc(NC(=O)C2CCCN(S(=O)(=O)c3cccc4cccnc34)C2)cc1` (configuration not stated), the inhibition is -34.5%.

As to `Fc1ccc2[nH]c3c(N4CCSCC4)ncnc3c2c1`, the inhibition was 52.4% (active).

As to `Oc1cccc(/C=N/Nc2ccc(Cl)nn2)c1O`, the inhibition was -18.9%.

As to `CCCCNS(=O)(=O)CCNCc1ccccc1OC`, the inhibition is -14.5%.

On to `Cc1cccn2c(=O)c(/C=C3\SC(=S)N(CC(C)C)C3=O)c(NCCCOC(C)C)nc12`, for which the inhibition is -8.49%.

With `CCOc1ccc(NC(=O)NNC(=O)c2ccc(Cl)cc2Cl)cc1`, the inhibition is -32.5%.

Turning to `C=CCC[C@H](Cc1ccc(F)cc1)C(=O)OC[C@H](C)NC(=O)[C@H](CC=C)CC(=O)N(CCO)Cc1ccccc1`, the inhibition was 6.31%.

In the case of `Cc1ccc(-n2[nH]c(C)c(/C=N/NC(=O)c3cccc([N+](=O)[O-])c3)c2=O)cc1C`, the inhibition is 7.53%.

With `Fc1ccc2cnc(-c3ccccc3)cc2c1`, the inhibition is -19.1%.

`O=C(O)c1ccccc1CSc1nc2ccccc2s1`: the inhibition is -10.9%.

On to `Cc1ccc(S(=O)(=O)N2C[C@@H]3CCCC[C@@H]3[C@@H](C)[C@H]2c2cn(Cc3ccccc3)c3ccc(F)cc23)cc1`, for which the inhibition was 6.16%.

In the case of `CC[C@]12c3[nH]c4ccc(Cl)cc4c3CCN1C(=O)[C@@H](CC(=O)NCCCOC)C[C@@H]2C(=O)N1CCN(C(=O)c2ccco2)CC1`, the inhibition is -0.28%.

Turning to `CN(c1ccccc1)S(=O)(=O)c1cccc(NC(=O)Cc2c(F)cccc2Cl)c1`, the inhibition was 11.3%.

As to `CCc1ccccc1OCC(=O)Nc1ccc2c(c1)OCCO2`, the inhibition is 3.6%.

For `CCc1ccccc1OCC(=O)Nc1ccc(C)c(S(=O)(=O)N2CCCCCC2)c1`, the inhibition was 71.1% (active).

Take `Cc1ccc(C(=O)NCCNC(=O)c2cnccn2)cc1`: the inhibition is -1.97%.

Turning to `O=C(NCC(=O)N1CCCC(C(F)(F)F)C1)c1ccccc1F` (configuration not stated), the inhibition is 0.97%.

`CC(C)COc1ccc(C(=O)NNC(=O)CCC(=O)c2cccs2)cc1`: the inhibition is -18.4%.

Regarding `Cc1onc(-c2c(F)cccc2Cl)c1C(=O)OCC(=O)N1C(C)CCCC1C` (configuration not stated), the inhibition was -24.4%.

For `COc1ccc(CN2C(CC(=O)Nc3cccnc3)c3ccc(C(F)(F)F)cc3S2(=O)=O)cc1` (configuration not stated), the inhibition is -16.2%.

In the case of `CCCCCCCC(=O)NC(Nc1ccccc1OC)C(Cl)(Cl)Cl` (configuration not stated), the inhibition was 51.6% (active).

As for `COc1ccc(S(=O)(=O)Nc2cccc3c2O[C@H](CN(C)S(=O)(=O)c2ccc(OC)cc2)[C@@H](C)CN([C@H](C)CO)C3=O)cc1`, the inhibition was -20.8%.

In the case of `COc1ccccc1CNC(=O)C1CCCN(S(=O)(=O)c2cccc3cccnc23)C1` (configuration not stated), the inhibition is 79.2% (active).

For the molecule `Cc1ccc(NC(=O)COc2ccc(-n3ccnc3)cc2)cc1Cl`, the inhibition is 49.1% (active).

In the case of `CCc1ccccc1NC(=O)c1ccc2snnc2c1`, the inhibition is -1.72%.

With `OCCN(Cc1ccccc1)Cc1ccc(Cl)cc1`, the inhibition was 9.29%.

For `CC[C@]1(C(=O)OC)[C@H]2C(=O)N(Cc3ccccc3)C(=O)[C@H]2[C@H]2CN=C(SCc3ccc(C#N)cc3)N21`, the inhibition was -5.92%.

Take `N#C/C(=C1\CCCN1)c1nc(-c2ccccc2)cs1`: the inhibition is 52.9% (active).

With `CCn1nnc2cc(C(=O)Nc3ccc(C(=O)OC(C)C)cc3)ccc21`, the inhibition is -14.8%.

As to `Cc1ccc(CNC(=O)Cn2cnc3c(NCc4ccccc4)ncnc32)o1`, the inhibition is 10.5%.

With `CC1=C/C(=N\OS(=O)(=O)c2ccccc2)C=CC1=O`, the inhibition is 50.8% (active).
